# Assay results from article PMC7862700, “An all-to-all approach to the identification of sequence-specific readers for epigenetic DNA modifications on cytosine”.
# What was measured:
# Assay in all cases: DAPPL (digital affinity profiling via proximity ligation, sequencing); 10 mM Tris-HCl pH 7.5, 50 mM NaCl, 1 mM DTT, 4% glycerol, room temperature, 30 min; GST-TFs on glutathione beads, 16-mer random dsDNA library, 0.1% formaldehyde crosslink after washing; high values mean tight binding
# FLI1 = target: T1, FLI1 (Homo sapiens, UniProt Q01543 1-452); conditions: protein: recombinant; tags: N-terminal GST; dsDNA, one strand shown
# T1 sequence: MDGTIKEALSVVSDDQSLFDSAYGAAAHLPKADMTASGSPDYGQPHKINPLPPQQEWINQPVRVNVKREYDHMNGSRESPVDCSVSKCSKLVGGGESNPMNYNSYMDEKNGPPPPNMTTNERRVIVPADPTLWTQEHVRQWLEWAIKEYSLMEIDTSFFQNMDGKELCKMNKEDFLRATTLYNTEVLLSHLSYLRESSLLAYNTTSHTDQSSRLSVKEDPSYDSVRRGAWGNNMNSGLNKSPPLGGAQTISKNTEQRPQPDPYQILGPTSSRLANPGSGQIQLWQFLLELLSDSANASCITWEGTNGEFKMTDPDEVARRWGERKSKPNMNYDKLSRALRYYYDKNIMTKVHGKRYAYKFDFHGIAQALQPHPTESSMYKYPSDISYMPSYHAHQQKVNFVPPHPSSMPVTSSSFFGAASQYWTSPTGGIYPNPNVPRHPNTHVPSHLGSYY
# How it was run: (§1)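 Pools of DNA-barcoded human transcription factors, expressed in yeast as GST fusions on glutathione beads and combined with a tag-only sample, were incubated with 200 nmole of a 16-mer random double-stranded DNA library. Incubation took 30 min at room temperature in Tris/NaCl/DTT/glycerol buffer and was followed by washing, 0.1% formaldehyde crosslinking, proximity ligation (BsaI/T4 ligase, 1 h, 37 °C), PCR amplification and sequencing on an Illumina NextSeq500. Binding signal is the ratio of a hexamer's read frequency for a factor to its frequency for the tag-only sample.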
# ELK1 = target: T2, ELK1 (Homo sapiens, UniProt P19419 1-428); conditions: protein: recombinant; tags: N-terminal GST; dsDNA, one strand shown
# T2 sequence: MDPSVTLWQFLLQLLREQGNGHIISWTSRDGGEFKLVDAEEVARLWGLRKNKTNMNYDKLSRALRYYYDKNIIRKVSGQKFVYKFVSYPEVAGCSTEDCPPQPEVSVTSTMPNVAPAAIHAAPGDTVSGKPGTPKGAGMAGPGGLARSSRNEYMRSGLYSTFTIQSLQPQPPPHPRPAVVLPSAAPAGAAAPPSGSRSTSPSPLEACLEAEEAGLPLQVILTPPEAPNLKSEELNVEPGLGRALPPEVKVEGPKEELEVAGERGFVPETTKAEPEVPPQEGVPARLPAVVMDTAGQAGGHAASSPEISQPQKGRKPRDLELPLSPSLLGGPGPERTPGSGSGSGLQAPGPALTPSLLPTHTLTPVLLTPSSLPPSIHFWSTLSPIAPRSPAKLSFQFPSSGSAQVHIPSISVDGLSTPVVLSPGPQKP
# How it was run: as §1
# GABPA = target: T3, GABPA (Homo sapiens, UniProt Q06546 1-454); conditions: protein: recombinant; tags: N-terminal GST; dsDNA, one strand shown
# T3 sequence: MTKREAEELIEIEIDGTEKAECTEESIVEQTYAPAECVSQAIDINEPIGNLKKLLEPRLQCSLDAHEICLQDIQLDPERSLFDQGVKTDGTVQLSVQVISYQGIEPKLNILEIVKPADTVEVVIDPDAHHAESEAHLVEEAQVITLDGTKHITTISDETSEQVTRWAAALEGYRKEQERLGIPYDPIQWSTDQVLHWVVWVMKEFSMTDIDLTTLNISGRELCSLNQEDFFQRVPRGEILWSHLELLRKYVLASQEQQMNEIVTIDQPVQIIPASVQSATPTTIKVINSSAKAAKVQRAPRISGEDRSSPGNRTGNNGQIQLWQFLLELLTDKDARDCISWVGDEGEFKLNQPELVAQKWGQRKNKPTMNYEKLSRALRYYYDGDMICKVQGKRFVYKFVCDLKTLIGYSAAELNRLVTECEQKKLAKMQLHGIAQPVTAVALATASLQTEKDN
# How it was run: as §1
# ERG = target: T4, ERG (Homo sapiens, UniProt P11308 1-479); conditions: protein: recombinant; tags: N-terminal GST; dsDNA, one strand shown
# T4 sequence: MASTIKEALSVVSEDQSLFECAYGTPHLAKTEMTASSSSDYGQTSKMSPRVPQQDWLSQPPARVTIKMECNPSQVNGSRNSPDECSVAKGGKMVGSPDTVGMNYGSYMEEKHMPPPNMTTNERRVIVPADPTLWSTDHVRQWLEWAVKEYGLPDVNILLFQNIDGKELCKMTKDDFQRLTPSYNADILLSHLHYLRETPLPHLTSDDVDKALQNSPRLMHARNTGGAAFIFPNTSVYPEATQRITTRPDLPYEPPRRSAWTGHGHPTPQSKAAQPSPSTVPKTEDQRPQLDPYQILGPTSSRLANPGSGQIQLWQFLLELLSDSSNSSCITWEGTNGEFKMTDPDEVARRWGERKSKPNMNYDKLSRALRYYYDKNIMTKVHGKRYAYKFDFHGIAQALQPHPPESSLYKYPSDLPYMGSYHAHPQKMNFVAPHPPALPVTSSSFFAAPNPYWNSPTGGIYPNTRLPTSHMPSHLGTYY
# How it was run: as §1
# ELF1 = ELF1 (Homo sapiens, UniProt P32519 1-619); conditions: protein: recombinant; tags: N-terminal GST; dsDNA, one strand shown
# Chain of ELF1 (P32519 whole entry): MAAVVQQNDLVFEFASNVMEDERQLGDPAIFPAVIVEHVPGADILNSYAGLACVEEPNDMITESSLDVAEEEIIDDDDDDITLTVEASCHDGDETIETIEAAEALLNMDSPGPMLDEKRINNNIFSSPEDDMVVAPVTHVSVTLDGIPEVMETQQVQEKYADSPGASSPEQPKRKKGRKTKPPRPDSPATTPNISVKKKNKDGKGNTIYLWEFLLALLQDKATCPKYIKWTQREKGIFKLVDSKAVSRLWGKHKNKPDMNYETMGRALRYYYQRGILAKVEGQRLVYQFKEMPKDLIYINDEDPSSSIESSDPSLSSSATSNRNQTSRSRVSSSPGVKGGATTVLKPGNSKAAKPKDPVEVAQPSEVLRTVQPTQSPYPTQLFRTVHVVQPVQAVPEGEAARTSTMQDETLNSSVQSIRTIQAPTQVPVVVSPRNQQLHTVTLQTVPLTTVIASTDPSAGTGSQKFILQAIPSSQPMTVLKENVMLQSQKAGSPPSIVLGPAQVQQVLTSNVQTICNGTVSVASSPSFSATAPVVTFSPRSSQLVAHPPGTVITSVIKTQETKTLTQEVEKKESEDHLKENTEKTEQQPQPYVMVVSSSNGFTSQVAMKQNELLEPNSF
# How it was run: as §1
# EHF = target: T5, EHF (Homo sapiens, UniProt Q9NZC4 1-300); conditions: protein: recombinant; tags: N-terminal GST; dsDNA, one strand shown
# T5 sequence: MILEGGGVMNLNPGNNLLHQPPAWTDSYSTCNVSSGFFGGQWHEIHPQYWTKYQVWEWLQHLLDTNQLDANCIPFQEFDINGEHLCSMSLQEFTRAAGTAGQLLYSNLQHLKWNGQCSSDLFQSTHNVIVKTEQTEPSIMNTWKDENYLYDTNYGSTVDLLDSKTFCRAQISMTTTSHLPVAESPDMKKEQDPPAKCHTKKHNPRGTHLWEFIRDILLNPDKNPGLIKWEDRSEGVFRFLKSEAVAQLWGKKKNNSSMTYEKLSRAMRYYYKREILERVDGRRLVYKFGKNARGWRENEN
# How it was run: as §1
# SPI1 = SPI1 (Homo sapiens, UniProt P17947 1-270); conditions: protein: recombinant; tags: N-terminal GST; dsDNA, one strand shown
# How it was run: as §1
# SPIB = SPIB (Homo sapiens, UniProt Q01892 1-262); conditions: protein: recombinant; tags: N-terminal GST; dsDNA, one strand shown
# Chain of SPIB (Q01892 whole entry): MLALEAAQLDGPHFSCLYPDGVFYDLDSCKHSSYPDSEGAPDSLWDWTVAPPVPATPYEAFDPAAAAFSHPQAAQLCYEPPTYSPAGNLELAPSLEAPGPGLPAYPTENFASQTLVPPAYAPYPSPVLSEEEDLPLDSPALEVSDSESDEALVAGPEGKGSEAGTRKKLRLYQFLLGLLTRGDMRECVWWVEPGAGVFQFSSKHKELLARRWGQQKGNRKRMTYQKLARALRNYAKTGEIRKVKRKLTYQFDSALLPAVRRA
# How it was run: as §1
# ELK3 = target: T6, ELK3 (Homo sapiens, UniProt P41970 1-407); conditions: protein: recombinant; tags: N-terminal GST; dsDNA, one strand shown
# T6 sequence: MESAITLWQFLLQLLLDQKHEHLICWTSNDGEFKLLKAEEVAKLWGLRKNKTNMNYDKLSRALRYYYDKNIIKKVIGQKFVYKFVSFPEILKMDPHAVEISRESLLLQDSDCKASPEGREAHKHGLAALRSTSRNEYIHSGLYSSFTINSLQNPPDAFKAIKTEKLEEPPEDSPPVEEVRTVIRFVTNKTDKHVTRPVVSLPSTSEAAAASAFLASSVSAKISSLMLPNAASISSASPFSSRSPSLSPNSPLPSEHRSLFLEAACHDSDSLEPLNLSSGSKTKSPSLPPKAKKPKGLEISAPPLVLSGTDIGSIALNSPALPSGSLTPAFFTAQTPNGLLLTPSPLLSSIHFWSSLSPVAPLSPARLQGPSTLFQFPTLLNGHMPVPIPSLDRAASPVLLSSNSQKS
# How it was run: as §1
# FEV = target: T7, FEV (Homo sapiens, UniProt Q99581 1-238); conditions: protein: recombinant; tags: N-terminal GST; dsDNA, one strand shown
# T7 sequence: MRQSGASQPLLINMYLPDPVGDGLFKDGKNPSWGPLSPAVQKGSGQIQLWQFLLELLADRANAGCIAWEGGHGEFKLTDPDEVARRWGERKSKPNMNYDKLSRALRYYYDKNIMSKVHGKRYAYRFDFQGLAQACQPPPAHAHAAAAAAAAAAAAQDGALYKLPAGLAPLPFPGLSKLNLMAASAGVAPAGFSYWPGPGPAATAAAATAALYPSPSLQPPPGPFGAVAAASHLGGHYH
# How it was run: as §1
# ETV5 = ETV5 (Homo sapiens, UniProt P41161 1-510); conditions: protein: recombinant; tags: N-terminal GST; dsDNA, one strand shown
# Chain of ETV5 (P41161 whole entry): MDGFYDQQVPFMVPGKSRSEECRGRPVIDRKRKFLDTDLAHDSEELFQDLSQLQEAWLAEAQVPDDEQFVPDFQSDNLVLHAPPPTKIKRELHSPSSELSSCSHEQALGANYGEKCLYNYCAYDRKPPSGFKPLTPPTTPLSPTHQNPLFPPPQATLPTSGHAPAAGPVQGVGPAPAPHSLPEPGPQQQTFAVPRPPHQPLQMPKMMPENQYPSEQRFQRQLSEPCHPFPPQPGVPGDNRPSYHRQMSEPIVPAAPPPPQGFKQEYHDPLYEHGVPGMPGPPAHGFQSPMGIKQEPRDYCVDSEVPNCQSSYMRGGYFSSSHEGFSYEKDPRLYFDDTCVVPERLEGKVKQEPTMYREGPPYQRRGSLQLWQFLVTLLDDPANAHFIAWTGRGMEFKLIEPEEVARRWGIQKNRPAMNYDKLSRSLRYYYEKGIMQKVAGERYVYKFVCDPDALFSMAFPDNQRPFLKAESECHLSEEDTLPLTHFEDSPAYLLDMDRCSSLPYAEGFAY
# How it was run: as §1
# HSF1 = HSF1 (Homo sapiens, UniProt Q00613 1-529); conditions: protein: recombinant; tags: N-terminal GST; chain copies: 3; dsDNA, one strand shown
# Chain of HSF1 (Q00613 whole entry): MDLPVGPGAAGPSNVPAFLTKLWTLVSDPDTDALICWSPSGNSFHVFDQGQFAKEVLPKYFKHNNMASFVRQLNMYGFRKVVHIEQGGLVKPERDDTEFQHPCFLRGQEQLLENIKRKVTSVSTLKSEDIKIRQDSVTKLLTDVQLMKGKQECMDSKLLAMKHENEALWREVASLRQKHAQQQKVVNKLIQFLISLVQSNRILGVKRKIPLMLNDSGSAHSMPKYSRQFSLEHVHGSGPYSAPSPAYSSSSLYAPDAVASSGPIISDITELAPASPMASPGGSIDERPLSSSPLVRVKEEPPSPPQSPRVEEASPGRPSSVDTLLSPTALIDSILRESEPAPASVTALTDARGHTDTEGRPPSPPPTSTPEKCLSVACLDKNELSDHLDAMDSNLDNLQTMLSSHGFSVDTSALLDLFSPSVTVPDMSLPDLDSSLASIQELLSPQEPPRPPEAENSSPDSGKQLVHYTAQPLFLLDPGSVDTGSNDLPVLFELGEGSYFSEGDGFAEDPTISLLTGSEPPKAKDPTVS
# How it was run: as §1
# SPIC = target: T8, SPIC (Homo sapiens, UniProt Q8N5J4 1-248); conditions: protein: recombinant; tags: N-terminal GST; dsDNA, one strand shown
# T8 sequence: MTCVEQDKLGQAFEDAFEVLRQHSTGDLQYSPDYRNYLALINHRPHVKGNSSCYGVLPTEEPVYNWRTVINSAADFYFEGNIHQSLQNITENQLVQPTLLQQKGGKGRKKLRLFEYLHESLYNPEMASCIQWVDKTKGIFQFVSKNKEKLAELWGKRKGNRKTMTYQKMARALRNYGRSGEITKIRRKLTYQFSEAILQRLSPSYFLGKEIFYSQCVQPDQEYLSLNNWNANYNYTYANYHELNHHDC
# How it was run: as §1
# ELF4 = ELF4 (Homo sapiens, UniProt Q99607 1-663); conditions: protein: recombinant; tags: N-terminal GST; dsDNA, one strand shown
# Chain of ELF4 (Q99607 whole entry): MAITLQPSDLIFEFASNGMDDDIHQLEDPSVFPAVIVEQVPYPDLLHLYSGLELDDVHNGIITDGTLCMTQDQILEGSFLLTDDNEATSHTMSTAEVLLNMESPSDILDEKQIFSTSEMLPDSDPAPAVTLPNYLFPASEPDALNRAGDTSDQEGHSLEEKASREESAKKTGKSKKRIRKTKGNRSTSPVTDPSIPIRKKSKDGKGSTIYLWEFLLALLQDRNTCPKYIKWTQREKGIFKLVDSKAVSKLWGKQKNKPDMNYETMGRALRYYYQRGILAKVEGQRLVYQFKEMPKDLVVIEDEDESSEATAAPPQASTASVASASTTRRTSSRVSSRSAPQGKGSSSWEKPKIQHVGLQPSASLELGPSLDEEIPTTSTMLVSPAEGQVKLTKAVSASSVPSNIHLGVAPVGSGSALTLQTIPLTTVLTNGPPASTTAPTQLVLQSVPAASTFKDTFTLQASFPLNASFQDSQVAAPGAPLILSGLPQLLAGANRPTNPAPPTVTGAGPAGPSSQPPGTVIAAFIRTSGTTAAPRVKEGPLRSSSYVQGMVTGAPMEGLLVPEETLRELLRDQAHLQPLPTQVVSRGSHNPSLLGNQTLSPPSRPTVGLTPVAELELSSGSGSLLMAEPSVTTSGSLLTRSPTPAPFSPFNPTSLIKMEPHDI
# How it was run: as §1
# ELK4 = target: T9, ELK4 (Homo sapiens, UniProt P28324-2 1-405); conditions: protein: recombinant; tags: N-terminal GST; dsDNA, one strand shown
# T9 sequence: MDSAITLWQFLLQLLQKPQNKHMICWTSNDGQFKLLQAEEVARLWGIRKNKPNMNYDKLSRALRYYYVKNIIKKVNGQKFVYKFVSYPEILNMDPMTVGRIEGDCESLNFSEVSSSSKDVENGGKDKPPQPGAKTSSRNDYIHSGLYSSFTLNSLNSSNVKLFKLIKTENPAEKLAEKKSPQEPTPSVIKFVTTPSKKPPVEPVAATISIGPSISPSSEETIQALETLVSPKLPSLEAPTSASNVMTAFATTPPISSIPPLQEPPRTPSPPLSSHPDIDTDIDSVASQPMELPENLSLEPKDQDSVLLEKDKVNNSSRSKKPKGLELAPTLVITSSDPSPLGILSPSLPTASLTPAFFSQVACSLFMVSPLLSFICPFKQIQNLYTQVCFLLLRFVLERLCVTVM
# How it was run: as §1
# ETV2 = target: T10, ETV2 (Homo sapiens, UniProt O00321 1-342); conditions: protein: recombinant; tags: N-terminal GST; dsDNA, one strand shown
# T10 sequence: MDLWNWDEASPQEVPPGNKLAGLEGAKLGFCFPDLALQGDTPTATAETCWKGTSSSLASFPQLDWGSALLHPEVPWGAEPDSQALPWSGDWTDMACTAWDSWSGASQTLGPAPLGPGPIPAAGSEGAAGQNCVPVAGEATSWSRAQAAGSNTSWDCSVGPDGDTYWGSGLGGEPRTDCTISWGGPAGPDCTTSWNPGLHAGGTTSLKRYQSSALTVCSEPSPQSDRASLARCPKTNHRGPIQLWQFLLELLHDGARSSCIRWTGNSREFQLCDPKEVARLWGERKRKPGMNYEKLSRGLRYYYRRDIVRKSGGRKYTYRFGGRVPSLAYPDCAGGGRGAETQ
# How it was run: as §1
# ELF3 = target: T11, ELF3 (Homo sapiens, UniProt P78545 1-371); conditions: protein: recombinant; tags: N-terminal GST; dsDNA, one strand shown
# T11 sequence: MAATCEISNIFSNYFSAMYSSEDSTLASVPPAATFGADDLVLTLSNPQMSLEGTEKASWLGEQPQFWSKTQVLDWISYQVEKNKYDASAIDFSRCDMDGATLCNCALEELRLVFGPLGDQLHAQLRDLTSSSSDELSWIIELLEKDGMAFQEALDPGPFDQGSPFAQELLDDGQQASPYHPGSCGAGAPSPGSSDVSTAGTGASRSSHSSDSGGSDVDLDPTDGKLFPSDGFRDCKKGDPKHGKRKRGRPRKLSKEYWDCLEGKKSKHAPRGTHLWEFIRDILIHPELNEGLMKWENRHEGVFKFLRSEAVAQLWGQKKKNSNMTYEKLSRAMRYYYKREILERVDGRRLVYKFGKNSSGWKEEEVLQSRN
# How it was run: as §1
# CRX = CRX (Homo sapiens, UniProt O43186 1-299); conditions: protein: recombinant; tags: N-terminal GST; dsDNA, one strand shown
# Chain of CRX (O43186 whole entry): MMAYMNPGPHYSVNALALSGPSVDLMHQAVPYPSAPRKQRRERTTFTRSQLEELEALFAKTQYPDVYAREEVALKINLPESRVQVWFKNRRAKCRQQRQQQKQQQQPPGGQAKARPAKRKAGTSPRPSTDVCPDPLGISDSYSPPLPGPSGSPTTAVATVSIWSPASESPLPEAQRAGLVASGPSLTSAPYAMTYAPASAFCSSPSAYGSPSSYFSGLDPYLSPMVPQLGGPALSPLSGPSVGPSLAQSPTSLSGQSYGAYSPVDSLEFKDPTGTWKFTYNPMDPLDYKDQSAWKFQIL
# How it was run: as §1
# ETV1 = ETV1 (Homo sapiens, UniProt P50549 1-477); conditions: protein: recombinant; tags: N-terminal GST; dsDNA, one strand shown
# Chain of ETV1 (P50549 whole entry): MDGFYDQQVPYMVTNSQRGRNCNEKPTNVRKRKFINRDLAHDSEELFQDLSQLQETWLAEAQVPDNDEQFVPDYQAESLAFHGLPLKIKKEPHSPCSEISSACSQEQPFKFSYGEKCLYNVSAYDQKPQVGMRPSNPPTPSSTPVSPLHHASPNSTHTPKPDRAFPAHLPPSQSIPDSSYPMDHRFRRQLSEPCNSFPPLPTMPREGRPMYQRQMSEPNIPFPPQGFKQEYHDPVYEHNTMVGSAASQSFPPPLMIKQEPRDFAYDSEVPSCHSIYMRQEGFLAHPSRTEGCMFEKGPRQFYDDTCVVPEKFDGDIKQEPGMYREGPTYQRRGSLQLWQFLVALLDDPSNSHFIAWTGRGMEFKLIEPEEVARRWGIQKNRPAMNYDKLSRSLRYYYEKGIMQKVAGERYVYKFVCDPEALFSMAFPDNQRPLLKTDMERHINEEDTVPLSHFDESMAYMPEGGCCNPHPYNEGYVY
# How it was run: as §1
sequence,measurement,setting,value
CTCTCG,binding signal,FLI1,"1.42 fold enrichment (6-mer frequency, TF over GST control)"
same,binding signal,ELK1,"1.34 fold enrichment (6-mer frequency, TF over GST control)"
same,binding signal,GABPA,"1.37 fold enrichment (6-mer frequency, TF over GST control)"
same,binding signal,ERG,"1.44 fold enrichment (6-mer frequency, TF over GST control)"
same,binding signal,ELF1,"1.49 fold enrichment (6-mer frequency, TF over GST control)"
same,binding signal,EHF,"1.31 fold enrichment (6-mer frequency, TF over GST control)"
same,binding signal,SPI1,"1.45 fold enrichment (6-mer frequency, TF over GST control)"
same,binding signal,SPIB,"1.37 fold enrichment (6-mer frequency, TF over GST control)"
same,binding signal,ELK3,"1.47 fold enrichment (6-mer frequency, TF over GST control)"
same,binding signal,FEV,"1.3 fold enrichment (6-mer frequency, TF over GST control)"
same,binding signal,ETV5,"1.32 fold enrichment (6-mer frequency, TF over GST control)"
same,binding signal,HSF1,"1.99 fold enrichment (6-mer frequency, TF over GST control)"
same,binding signal,SPIC,"1.3 fold enrichment (6-mer frequency, TF over GST control)"
same,binding signal,ELF4,"1.45 fold enrichment (6-mer frequency, TF over GST control)"
same,binding signal,ELK4,"1.41 fold enrichment (6-mer frequency, TF over GST control)"
same,binding signal,ETV2,"1.73 fold enrichment (6-mer frequency, TF over GST control)"
same,binding signal,ELF3,"1.65 fold enrichment (6-mer frequency, TF over GST control)"
same,binding signal,CRX,"1.32 fold enrichment (6-mer frequency, TF over GST control)"
same,binding signal,ETV1,"1.47 fold enrichment (6-mer frequency, TF over GST control)"
